Among the test systems are RPMI-8226 leukemia; OVCAR-8 ovarian; OVCAR-5 ovarian; OVCAR-4 ovarian; SK-OV-3 ovarian; IGROV1 ovarian; OVCAR-3 ovarian; HS 578T breast; NCI/ADR-RES ovarian; T-47D breast; BT-549 breast; MDA-MB-435 melanoma; SW-620 colon; MCF7 breast; HCT-116 colon; HCC-2998 colon; KM12 colon.
Common to all, as to experiment: NCI-60 one-dose screen, 48 h (100 = growth as untreated, 0 = no growth, -100 = all killed)
What all share (conditions): 10 µM unless noted

Compounds without any hit were thinned out: in the full panel of roughly 83,000, 20% have a hit.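 Method: cells in 96-well plates; compound added at one concentration; 48 h incubation; percent growth measured; values under 10 scored active.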 Unmarked numbers belong to inactive results. The source made the active and inactive calls.

Regarding `Brc1ccc(Nc2csc(-c3ccccn3)n2)cc1`, the growth in the test with RPMI-8226 leukemia was 98%; with OVCAR-8 ovarian it was 98.6%; with OVCAR-5 ovarian, 76.6%; in the test on OVCAR-4 ovarian it was 101%; in the test on SK-OV-3 ovarian it was 82.8%; in the test on IGROV1 ovarian it was 63.4%. The growth with OVCAR-3 ovarian was 95.7%; in the test on HS 578T breast, 92.4%; with NCI/ADR-RES ovarian, 93.5%; in the test on T-47D breast, 82.6%; in the test with BT-549 breast, 101%; with MDA-MB-435 melanoma, 100%. Also, the growth in the test on SW-620 colon was 71%; in the test on MCF7 breast, 87.2%; in the test with HCT-116 colon it was 88.8%; in the test on HCC-2998 colon, 92.2%; in the test with KM12 colon it was 72.7%.
Regarding `CC(c1ccccc1)C(C(=O)c1ccccc1)c1ccccc1` (stereo not drawn), the growth in the test on RPMI-8226 leukemia was 107%; with OVCAR-8 ovarian, 63.7%; in the test with OVCAR-5 ovarian, 101%; in the test on OVCAR-4 ovarian it was 96%; with SK-OV-3 ovarian, 101%; in the test with IGROV1 ovarian it was 99.5%. Further, the growth in the test on OVCAR-3 ovarian is 110%; in the test on HS 578T breast it was 91.2%; in the test with NCI/ADR-RES ovarian it was 80.3%; with T-47D breast, 91.5%; in the test with BT-549 breast, 101%; with MDA-MB-435 melanoma, 110%. Further, the growth in the test on SW-620 colon is 97.7%; in the test on MCF7 breast it was 98%; with HCT-116 colon, 74.5%; with HCC-2998 colon, 93.4%; with KM12 colon, 104%.
`COC(=O)c1ccc2c(c1)[n+](=O)c(C(C)=O)c(C(F)(F)F)n2[O-]`: the growth in the test with RPMI-8226 leukemia is -48% (active); with OVCAR-8 ovarian, 9.07% (active); with OVCAR-5 ovarian it was -12.9% (active); with OVCAR-4 ovarian, -42% (active); in the test on SK-OV-3 ovarian, -31.4% (active); with IGROV1 ovarian, -78.3% (active). Further, the growth was -92.8% (active) in the test on OVCAR-3 ovarian; -19.4% (active) in the test with HS 578T breast; -40.7% (active) with NCI/ADR-RES ovarian; -73.6% (active) with T-47D breast; -19.6% (active) with BT-549 breast; 0.455% (active) with MDA-MB-435 melanoma. Moreover, the growth with SW-620 colon was 18.1%; in the test with MCF7 breast, -50.3% (active); with HCT-116 colon it was -98% (active); in the test on HCC-2998 colon, -86.9% (active); in the test on KM12 colon it was -93.5% (active).
`Cn1cc(-c2nc(-c3c[nH]c4c(Cl)nccc34)cs2)c2cc(F)ccc21`: the growth in the test with RPMI-8226 leukemia was 90.1%; in the test on OVCAR-8 ovarian, 89.6%; in the test with OVCAR-5 ovarian, 119%; in the test with OVCAR-4 ovarian, 88%; in the test with SK-OV-3 ovarian, 100%; with IGROV1 ovarian, 117%. Besides, the growth was 114% in the test on OVCAR-3 ovarian; 113% with HS 578T breast; 111% in the test with NCI/ADR-RES ovarian; 48.6% with T-47D breast; 118% with BT-549 breast; 98.6% in the test on MDA-MB-435 melanoma. Besides, the growth in the test on SW-620 colon is 102%; in the test on MCF7 breast it was 68.1%; with HCT-116 colon, 105%; in the test with HCC-2998 colon, 119%; with KM12 colon, 96.4%.
In the case of `COc1cc(/C=C\C(=O)O)ccc1OCc1ccccc1`, the growth is 90.2% in the test with RPMI-8226 leukemia; 93.7% in the test with OVCAR-8 ovarian; 110% in the test with OVCAR-5 ovarian; 108% in the test on OVCAR-4 ovarian; 102% with SK-OV-3 ovarian; 103% in the test with IGROV1 ovarian. In addition, the growth in the test on OVCAR-3 ovarian is 104%; in the test on HS 578T breast it was 101%; with NCI/ADR-RES ovarian it was 101%; in the test on T-47D breast, 82.1%; in the test with BT-549 breast, 112%; with MDA-MB-435 melanoma it was 119%. Besides, the growth is 105% in the test on SW-620 colon; 96% with MCF7 breast; 95.2% in the test with HCT-116 colon; 104% with HCC-2998 colon; 104% in the test on KM12 colon.
Consider `CCOC(=O)C1=C(C)NC(SCc2cc(=O)oc3ccc(F)cc23)=N[C@@H]1c1cccc2ccccc12`, for which the growth in the test on RPMI-8226 leukemia was 90.5%; in the test on OVCAR-8 ovarian, 89.5%; with OVCAR-5 ovarian, 119%; in the test with OVCAR-4 ovarian, 102%; with SK-OV-3 ovarian, 92.5%; in the test on IGROV1 ovarian, 99.4%. For the same molecule, the growth is 92.4% in the test with OVCAR-3 ovarian; 106% with HS 578T breast; 98.7% in the test on NCI/ADR-RES ovarian; 82.4% with T-47D breast; 102% with BT-549 breast; 99.1% in the test with MDA-MB-435 melanoma. The growth with SW-620 colon is 101%; in the test on MCF7 breast, 84.3%; in the test with HCT-116 colon it was 76.9%; in the test on HCC-2998 colon, 105%; in the test with KM12 colon, 97.7%.
As for `Cn1cc(-c2nc(-c3c[nH]c4c(Cl)nccc34)cs2)c2cc(Br)ccc21`, the growth with RPMI-8226 leukemia was 78.6%; with OVCAR-8 ovarian it was 80.2%; with OVCAR-5 ovarian it was 97.6%; in the test on OVCAR-4 ovarian, 90.5%; in the test with SK-OV-3 ovarian, 95.6%; in the test on IGROV1 ovarian it was 102%. The growth is 111% with OVCAR-3 ovarian; 85.6% in the test on HS 578T breast; 97.6% in the test on NCI/ADR-RES ovarian; 39.1% in the test on T-47D breast; 95.7% with BT-549 breast; 79.4% in the test with MDA-MB-435 melanoma. The growth was 98.6% with SW-620 colon; 77.4% in the test with MCF7 breast; 88.8% in the test on HCT-116 colon; 114% in the test on HCC-2998 colon; 86.2% in the test with KM12 colon.
With `N#CC1=C(N)Oc2c(ccc3ccccc23)C1c1ccccc1Cl` (stereo not drawn), the growth in the test with RPMI-8226 leukemia was 30.1%; in the test on OVCAR-8 ovarian it was 7.5% (active); in the test with OVCAR-5 ovarian, 38.8%; in the test with OVCAR-4 ovarian it was 42.2%; in the test on SK-OV-3 ovarian, 59.3%; in the test on IGROV1 ovarian, 24.9%. In addition, the growth in the test with OVCAR-3 ovarian is 5.72% (active); in the test with HS 578T breast, 16.8%; with NCI/ADR-RES ovarian, -0.548% (active); with T-47D breast, 66.5%; in the test on BT-549 breast, 20.7%; in the test with MDA-MB-435 melanoma, -41.2% (active). For the same molecule, the growth is 21.9% in the test on SW-620 colon; 16.8% with MCF7 breast; 11.9% in the test on HCT-116 colon; 17.7% in the test on HCC-2998 colon; 12.8% in the test with KM12 colon.
Regarding `COc1cccc(C(=O)NNc2nc(Cl)nc(N3CCN(C(c4ccccc4)c4ccccc4)CC3)n2)c1`, the growth with RPMI-8226 leukemia was 88%; with OVCAR-8 ovarian it was 71.1%; in the test with OVCAR-5 ovarian, 97.3%; in the test with OVCAR-4 ovarian, 72.2%; in the test on SK-OV-3 ovarian it was 96%; in the test with IGROV1 ovarian, 2.85% (active). The growth was 10.5% in the test on OVCAR-3 ovarian; 91.6% with HS 578T breast; 88% in the test on NCI/ADR-RES ovarian; 83.3% in the test on T-47D breast; 81.6% in the test with BT-549 breast; 97.2% in the test with MDA-MB-435 melanoma. Further, the growth in the test with SW-620 colon is 33.9%; in the test with MCF7 breast, 88%; with HCT-116 colon, 39.2%; in the test with HCC-2998 colon, 64%; in the test with KM12 colon, 90.2%.

Source of the values: PubChem BioAssay (NCI).
